In PubChem BioAssay (NCI):
The panel holds about 83,000 compounds, 20% with a hit somewhere; the sample as a whole holds those more often.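 Assay: single dose, 48 h. Readout: percent growth (0 = no net growth; negative = cell death). Active: <10.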 A number with no mark means an inactive call. Calls of active or inactive are those of the source.

Each compound was assayed on BT-549 breast (assay: NCI-60 one-dose screen, 48 h (100 = growth as untreated, 0 = no growth, -100 = all killed)). Conditions: 10 µM unless noted.
For `O=S(=O)(c1ccccc1)N1CCCN(c2nc(-c3ccccc3)nc3nc(-c4ccccc4)oc23)CC1`, the growth was 107%. Compound `Clc1ccc(-c2cn3ccsc3n2)c(Cl)c1Cl` has a growth of 86.3%. `O=C(CN1C(=O)/C(=C/c2ccco2)SC1=S)NCCc1c[nH]c2ccc(F)cc12` showed a growth of 97.4%. `N/C(=N\c1nc2ccccc2s1)NC(=NC1CCCCC1)NC1CCCCC1` was tested, and the growth was 47.6%. `CC(O)c1ncc(/C=C2\SC(=S)N(Cc3ccccc3)C2=O)s1` (centres undefined) gave a growth of 92.9%. `COc1ccc2nc3ccccc3c(NCc3ccc(F)cc3)c2c1` gave a growth of 35%. `COc1cc(-c2cc(-c3ccc(Nc4ncnc5cc(Cl)ccc45)cc3)nc(N3CCN(C)CC3)n2)cc(OC)c1OC` showed a growth of 94.5%. In the case of `O=C(Nc1cccnc1Nc1ccc(Cl)cc1)c1cn(Cc2ccc(F)cc2)nn1`, the growth is reported as 88%. With `N#Cc1c(NC(=O)c2cccs2)[n+]([O-])c2ccc(Cl)cc2[n+]1[O-]` the growth was 113%. With `CCOC(=O)/C=C/c1c(C)[nH]c(=O)[nH]c1=O` the growth was 99.1%. `COc1ccc(C2C3=C(COC3=O)N(CCO)c3cc4c(cc32)OCCO4)cc1OC` (centres undefined) showed a growth of 53.9%. For `CN1CCN(c2ccc3c(c2)nc(NNC(=O)c2cnccn2)c2cccn23)CC1`, the growth was 41.2%. `C=CCOC(=O)C1=C(C)NC(=O)NC1c1c(Cl)n(C)c2ccccc12` (centres undefined) was tested, and the growth was 99.1%. Work on `COc1ccc(Cl)cc1Nc1nc(C(F)(F)F)ccc1C(=O)N/N=C/c1ccccc1Cl` yielded a growth of 13.3%. `N#Cc1c(-c2ccccc2)nc2c(c(-c3ccccc3)nn2-c2ccccc2)c1-c1ccc(N2CCOCC2)cc1` was tested, and the growth was 99.8%. Work on `O=C(CCCCCCCCC(=O)N/N=C\c1cc(Cl)ccc1O)N/N=C\c1cc(Cl)ccc1O` yielded a growth of 38.5%. For `Nc1ccc([N+](=O)[O-])cc1N=C/C=C/c1ccccc1`, the growth was 55%. In the case of `CC1CN=C(c2cccc(-c3ccc(-c4ccccc4)o3)c2)N1` (centres undefined), the growth is reported as 50.8%. Work on `CCCCc1oc2ccccc2c1C(=O)c1ccc(O)cc1` yielded a growth of 70.1%. In the case of `Cc1cc2oc(=O)cc(CP(=O)(O)O)c2cc1O`, the growth is reported as 105%. `CCOC(=O)C1=C(C)N=C2SC=C(c3ccccc3)N2[C@H]1c1cn[nH]c1-c1ccc(Cl)cc1` gave a growth of 34.1%. With `CCN1C(=S)N(CC)C2C1NC(=S)N2/N=C/C=C/c1ccccc1OC` (centres undefined) the growth was 13.5%. `CC(=O)N/C(=C1/OC(C(O)C(O)C(O)CO)CN1C)[P+](c1ccccc1)(c1ccccc1)c1ccccc1` (centres undefined) showed a growth of 102%. For `CCNc1nc(-c2ccc(F)cc2)c(C#N)c(=O)n1C`, the growth was 42.1%. `C(/C=C/c1ccccc1)=Nc1ccc(CCc2ccc(N=C/C=C/c3ccccc3)cc2)cc1` was tested, and the growth was 91.9%. Compound `Fc1ccc(CNc2c3ccccc3nc3ccccc23)cc1` has a growth of 80.7%. `Cn1c(=O)c2c(nc(NC3=NS(=O)(=O)c4ccccc43)n2Cc2ccccc2)n(C)c1=O` was tested, and the growth was 106%. `O=c1nc(Nc2nc3ccccc3s2)[nH]c(=O)c2ccccc12` showed a growth of 97.5%. With `c1ccc2cc(Cn3c[n+](Cc4ccc5ccccc5c4)c4ccccc43)ccc2c1` the growth was -82.7% (active). In the case of `Cc1[nH]c(/C=C/C(=O)c2ccc(C(F)(F)F)c(F)c2)c(C)c1C(=O)NCC(C)C`, the growth is reported as 111%. In the case of `O=C(Nc1cccc(NC(=O)C2CCCCC2)c1)c1ccccn1`, the growth is reported as 102%. `CCOC(=O)c1c2c(n3ccccc13)C(=O)c1ncccc1C2=O` was tested, and the growth was 31.6%. With `COc1ccc(C(c2cc(OC)c(OC)c(OC)c2)N2CCN(Cc3ccccc3)CC2)cc1` (centres undefined) the growth was 92.4%. In the case of `CN(C)c1ccc(/C=C2/C=C(c3ccccc3)OC2=O)cc1`, the growth is reported as 98.6%.
